Laboratory results published in PubChem BioAssay.
Values without a mark were called inactive. The rule behind the calls is not given here.

Each compound was assayed against Pantothenate synthetase (Mycobacterium tuberculosis (strain ATCC 25618 / H37Rv)) (UniProt P9WIL5) (assay: Coupled enzyme confirmation of inhibitors against recombinant Mtb PanC (AID 375;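 note: 0% = full reaction with vehicle and 100% = no enzyme background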)). Settings: coupled enzyme assay; at 10 µM, active compounds read high.
Chain of Pantothenate synthetase (Mycobacterium tuberculosis (strain ATCC 25618 / H37Rv)) (P9WIL5 whole entry, looked up): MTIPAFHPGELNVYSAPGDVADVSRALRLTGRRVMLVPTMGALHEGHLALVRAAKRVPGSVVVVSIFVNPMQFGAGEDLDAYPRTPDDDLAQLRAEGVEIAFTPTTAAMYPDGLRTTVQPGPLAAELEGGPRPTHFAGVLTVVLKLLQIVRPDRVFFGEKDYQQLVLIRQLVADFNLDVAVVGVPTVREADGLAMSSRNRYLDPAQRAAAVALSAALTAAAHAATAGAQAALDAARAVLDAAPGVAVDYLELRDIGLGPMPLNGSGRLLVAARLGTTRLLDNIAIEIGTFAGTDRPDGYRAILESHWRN
`CCOC(=O)CSC1=C(C#N)C(c2ccc(C)o2)CC(=O)N1` (stereo not given) gave an inhibition of 0%. In the case of `O=C(NCc1ccco1)c1cc2c(s1)CSC2`, the inhibition is reported as 0%. With `CC(=O)Nc1ccc(N=Cc2nc(-c3ccc(C)cc3)oc2O)cc1` the inhibition was 0%. For `Cc1nnc(N(C)C(=O)Cc2ccc3c(c2)OCO3)s1`, the inhibition was 0%. Compound `CCCC(C)c1nnc(NC(=O)C2CCCO2)s1` (stereo not given) has an inhibition of 0%. Work on `N#Cc1cnc2sc3ccccc3n2c1=N` yielded an inhibition of 3%. `Cc1nc2ccccc2c2oc(C(=O)N3CCN(C(=O)c4ccco4)CC3)cc12` was tested, and the inhibition was 0%. In the case of `Cc1cc(=O)oc2ccc(OCC(=O)N3CCC(C)CC3)cc12`, the inhibition is reported as 0%. `CC(C)Cn1c(CN2CCCCC2C)nc2c1c(=O)n(C)c(=O)n2C` (stereo not given) showed an inhibition of 0%. Compound `CCOC(=O)CSC1=Nc2ccccc2C2=NC(CC(=O)NCc3ccc(OC)cc3)C(=O)N12` (stereo not given) has an inhibition of 2%. Compound `COc1cc(C(Nc2ccc3c(c2)OCO3)C(=O)NC2CCCCC2)cc(OC)c1OC` (stereo not given) has an inhibition of 2%. For `Cc1cc2c(s1)c1cnn(CC(=O)NCCc3ccccc3)c(=O)c1n2C`, the inhibition was 0%. Compound `CC(=O)c1cc2c(cc1NC(=O)CN1CCN(C(=O)c3ccco3)CC1)OCO2` has an inhibition of 4%. For `COCCN(C(=O)Cn1nnc2ccccc21)C(C(=O)NC1CCCC1)c1cc(OC)ccc1OC` (stereo not given), the inhibition was 6%. In the case of `CC(=O)C1=C(O)C(=O)N(Cc2ccco2)C1c1ccc(F)cc1` (stereo not given), the inhibition is reported as 10%. `O=C(CN1C(=O)c2ccccc2C1=O)NCC1COc2ccccc2O1` (stereo not given) showed an inhibition of 0%. `COc1cccc(Oc2ccc(N)cc2)c1` showed an inhibition of 0%. Compound `CC(=O)Nc1ccc(NC(=O)c2ccccc2N(C)S(C)(=O)=O)cc1` has an inhibition of 2%. `Cc1ccc(NCC(O)C(O)C(O)CO)cc1C` (stereo not given) showed an inhibition of 0%. `COCCn1nnnc1SCC(=O)N1CCCCC1` was tested, and the inhibition was 0%. In the case of `COc1cccc(OCc2nc3ccccc3[nH]2)c1`, the inhibition is reported as 0%. `Cc1c(C(=O)Nc2ccncc2)oc2c1C(=O)CC(C)(C)C2` gave an inhibition of 5%. Work on `O=C(Cc1ccsc1-c1ccccc1)NO` yielded an inhibition of 0%. `COc1ccc(S(=O)(=O)N2CCC(C(=O)NCc3ccco3)CC2)cc1` was tested, and the inhibition was 2%. For `Cc1ccccc1-c1nc(CN2CCC(C(=O)N3CCC(C(N)=O)CC3)CC2)c(C)o1`, the inhibition was 0%. For `CC(C)(CO)NC(=O)CCCOc1ccc(Cl)cc1Cl`, the inhibition was 0%. `O=C(c1ccc(F)cc1)C1CCN(CCn2c(=O)[nH]c3ccccc3c2=O)CC1` showed an inhibition of 0%. For `O=C(Cn1ncc2c1-c1ccccc1OC2)Nc1ccc(Cl)cn1`, the inhibition was 6%. With `Cn1cnc2c(N3CCCCC3)nccc21` the inhibition was 0%. Compound `COc1ccc(/C=C(/C#N)c2cccnc2)cc1OC` has an inhibition of 8%. With `COC(=O)CSc1nnc(CSc2nc(C)cc(C)n2)n1Cc1ccco1` the inhibition was 0%. For `CCOc1ccc(Cn2nnc(C(=O)Nc3cc(C)cc(C)c3)c2N)cc1`, the inhibition was 0%. For `CCOc1cc(C(=O)Nc2ccon2)cc(OCC)c1OCC`, the inhibition was 8%. For `CCNC(=O)C1CC(=O)N(Cc2ccc3c(c2)OCO3)C(=Nc2ccc(OCC)cc2)S1` (stereo not given), the inhibition was 0%. Work on `COc1ccc2c(c1OC)C(=O)O[C@@H]2[C@H]1c2c(cc3c(c2OC)OCO3)CCN1C` yielded an inhibition of 0%. With `Cc1ccc2nc(-c3ccccn3)cc(C(=O)N3CCN(c4ncccn4)CC3)c2c1` the inhibition was 3%. Compound `CCN(CC)c1ccc(-c2nn3c(-c4cccnc4)nnc3s2)cc1` has an inhibition of 4%. Work on `COc1ccc(C)cc1-n1c(N)c(C#N)c(C#N)c1-c1ccc(OC)c(OC)c1OC` yielded an inhibition of 4%. With `O=C(CCc1ccc(S(=O)(=O)N2CCOCC2)cc1)NCCc1ccccn1` the inhibition was 0%. For `CC1CCN(C(=O)CSc2nc3c(cnn3-c3ccccc3)c(=O)[nH]2)CC1`, the inhibition was 0%.
